In PubChem BioAssay (NCI):
Where “and” joins values, the source holds several entries; their conditions need not be identical. Identical values can stand only once. Compounds without any hit were thinned out: in the full panel of roughly 83,000, 20% have a hit.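 96-well plates, one dose, 48 hours. Percent growth reported; active if below 10.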 A number with no mark means an inactive call. Calls of active or inactive are those of the source.

The molecules below were run on HL-60(TB) leukemia (assay: NCI-60 one-dose screen, 48 h (100 = growth as untreated, 0 = no growth, -100 = all killed)). Details: 10 µM unless noted.

| Structure (SMILES) | growth |
| --- | --- |
| COc1cc(NC2CCC(=O)N2c2ccc(Cl)cc2Cl)cc(OC)c1OC (centres undefined) | -3.13% (active) |
| Cc1ccc(C2=Nc3c(N)ncnc3NC(c3cccc(Nc4ccnc5cc(C(F)(F)F)ccc45)c3)C2)cc1 (centres undefined) | 0.514% (active) |
| c1ccc(CNc2c3ccccc3nc3ccccc23)cc1 | 43.8% |
| ClCCn1c(CCl)nc2ccc(Cl)cc21 | -69% (active) |
| O=C1/C(=C/c2ccccc2[N+](=O)[O-])Cc2ccccc21 | 31.7% and 63.7% |
| S=c1ssnc1-c1ccccn1 | -43.5% (active) |
| C=C1NC(=O)C(C(C)CC)NC(=O)C2CSCC(NC(=O)CCC(=O)O)C(=O)NC(Cc3ccccc3)C(=O)NC(C)C(=O)NC(CC(C)CC)C(=O)NC(C(=O)NC(Cc3ccccc3)C(=O)N3CCCC3C(=O)N2)C(C)OC(=O)C(CO)NC(=O)C(C(O)COC)N(C)C(=O)C(C(C)C)NC(=O)C(CC(C)CC)NC1=O (centres undefined) | -26.8% [6 µM] (active) |
| CCN(CC)CCOc1ccc(C(=C(C)c2ccc(Cl)cc2)c2ccc(OCCN(CC)CC)cc2)cc1 | -55.5% (active) |
| O=C(Nc1ccc(Cl)cc1)c1cc2ccccc2cc1O | -8.5% (active) and -29.4% (active) |
| CCOC(=O)C(=Cc1ccc(Br)cc1)C(=O)OCC | -41.8% (active) |
| O=C(Nc1ccc(Br)cc1F)c1cc(Cl)ccc1O | -42.4% (active) |
| CC(C)(C)c1cc(C(=O)Nc2ccc(C(=O)NCCN)cc2)cc(C(C)(C)C)c1 | -68.4% (active) |
| Cc1c(C(=O)NCCN2CCOCC2)cn2ncnc(Oc3ccc(NC(=O)Nc4ccc(Cl)c(C(F)(F)F)c4)cc3)c12 | -0.946% (active) |
| N#CC1C(=O)c2ccccc2C1c1ccccc1 (centres undefined) | 108% and 103% |
| c1cnc2c(-c3nc4ccc5[nH]ncc5c4c4c3CCCC4)c[nH]c2c1 | 41.5% |
| COc1ccc(C2C3=C(COC3=O)N(CCO)c3cc4c(cc32)CCC4)cc1 (centres undefined) | 4.72% (active) |
| O=c1ccn2nc3ccccc3c2[nH]1 | 93.1% |
| O=C(O)C(Cc1ccc(OS(=O)(=O)Cc2ccccc2)cc1)NS(=O)(=O)Cc1ccccc1 (centres undefined) | 109% and 82.6% |
| COC1(OC)C2(Cl)C=C(c3ccccc3)C1(Cl)C(Cl)=C2Cl (centres undefined) | 83.7% |
| COc1cc(C2CC(c3cc(OC)c(OCCCOc4ccc(-n5c(/C=C/c6ccccc6)nc6ccccc6c5=O)cc4)c(OC)c3)=NO2)cc(OC)c1OC (centres undefined) | 119% |

| Structure (SMILES) | growth |
| --- | --- |
| COc1cccc(-c2nnc(COc3ccc(-c4nc5ccc(C)cc5[nH]4)cc3OC)o2)c1 | -56.2% (active) |
| COc1ccc(CN2C(=O)/C(=C\C(=O)c3ccc(OCCN4CCCCC4)cc3)c3ccccc32)cc1 | 20% |
| Cc1ccc(C(=O)NN)cc1 | 124% |
| CCN(CC)CCCOc1ccc2c(c1)O/C(=C\c1cccc(OC)c1)C2=O | 97.4% |
| O=C1C2=C(C(=O)c3ccccc31)C(O)(S(=O)(=O)O)C(O)(S(=O)(=O)O)C1N=CC=CC21 (centres undefined) | 28.7% and 31.4% |
| N#CC1=C(Nc2ccccc2Cl)SC(c2ccccc2O)NC1=O (centres undefined) | 93.1% |
| CCCCn1c(=O)c(C2CNC(=O)c3ccccc3N2)cc2ccccc21 (centres undefined) | 96.7% |
| COc1ccc2occ(C3=C(c4c[nH]c5ccccc45)C(=O)N(O)C3=O)c2c1 | 97.3% |
| COc1ccc(OC)c(NC=O)c1 | 62.2% |
| O=C1c2cccnc2C(=O)c2c1c(C(=O)NCCCN1CCCCC1)c1ccccn21 | -29% (active) |
| COc1cc(/C=C/C(=O)c2c(C)n([O-])c3ccccc3[n+]2=O)cc(OC)c1OC | -10.8% (active) |
| COc1ccc(NC(=O)c2sc3nc(C)c(C(=O)/C=C/c4cccc(OC)c4)cc3c2N)cc1 | 33.6% |
| OCc1n(Cc2ccc3ccccc3c2)cc[n+]1Cc1ccc2ccccc2c1 | 6.82% (active) |
| COc1cc(NS(C)(=O)=O)ccc1Nc1c2ccccc2nc2c(C)cccc12 | -29.5% (active) and -20.2% (active) |
| CCCCOc1ccc(NC(=O)n2nc(N=NN(C)C)c3ccc(Cl)cc32)cc1 | 107% |
| N#Cc1cccc(F)c1 | 76.2% |
| COc1cc(-c2cc(=O)oc3cc(O)ccc23)cc(OC)c1OC | 86.3% |
| Cc1cc(Br)nnc1Br | 84.3% |
| CC(C)C1C2=C(NCCN1C(=O)Cc1ccccc1)C(C)(C)N(Cc1ccccc1)C2=O (centres undefined) | 100% |
